Screening data deposited in PubChem BioAssay by National Center for Advancing Translational Sciences (NCATS).
In the library only some 6% were active in any assay of this set; here they are far more common.
D1 antag: human D1 dopamine receptor antagonism | AID 504652 | 3.2% of 360,000 active | activity change, negative = inhibition, % at 10 µM | HEK293 TREx D1 cells, calcium flux, dopamine EC80; hits give low values | P21728; in the data active = activity change below about -30%
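Inducible Hek293 Trex D1 cells (tetracycline, overnight, 30 C). Calcium dye 30–90 min RT. Antagonist mode: EC80 dopamine added after 180 s compound read.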
DRD3 agonist: agonists of human D3 dopamine receptor | P35462 | D3R DiscoveRx beta-arrestin cells, luminescence, 90 min | max activation, % | 0.58% of 410,000 active | AID 652048; in the data active = max activation above about 30%
Target sequence (P35462 whole entry, looked up): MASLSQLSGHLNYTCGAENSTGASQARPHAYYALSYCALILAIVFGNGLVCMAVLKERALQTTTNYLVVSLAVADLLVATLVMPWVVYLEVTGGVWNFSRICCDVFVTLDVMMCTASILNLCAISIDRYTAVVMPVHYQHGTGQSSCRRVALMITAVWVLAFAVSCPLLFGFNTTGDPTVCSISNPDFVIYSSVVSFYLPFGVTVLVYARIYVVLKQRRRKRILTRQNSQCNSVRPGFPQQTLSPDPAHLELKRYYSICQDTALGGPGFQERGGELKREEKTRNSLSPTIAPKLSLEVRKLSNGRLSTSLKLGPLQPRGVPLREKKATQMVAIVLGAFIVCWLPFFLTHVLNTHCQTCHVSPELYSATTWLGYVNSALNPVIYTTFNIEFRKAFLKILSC
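Agonist mode: compounds and dopamine controls were applied to plated cells for 90 min at 37 degrees C after an overnight attachment at 1500 cells/well. Luminescent read-out followed 30 - 60 minutes at room temperature with DiscoveRx detection reagent.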
D1 ag: human D1 receptor agonism; P21728; HEK293 T-REx D1 cells, calcium flux, agonist mode; activation, % at 2 µM; 1% of 360,000 active; in the data active = activation above about 30%
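Agonism was scored from calcium flux recorded over 180 s (1 read/s) after pintool compound addition, following a 10-cycle baseline. Cells were inducible force-coupled HEK293 TREx D1, plated overnight at 30 C and loaded with no-wash calcium dye.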
DRD3 antagonist: blocks the human D3 dopamine receptor. D3R cells, DiscoveRx beta-arrestin luminescence, antagonist mode; hits give low values. max response, negative = inhibition, %. 2.5% of 360,000 active; in the data active = max response below about -50%; inconclusive = no clear call, values can overlap the other calls
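Cells expressing the human receptor were seeded at 1500 cells/well, incubated overnight at 37 degrees C in 5% CO2, then exposed to library compounds with dopamine controls for 90 minutes at 37 degrees C before luminescent detection.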
D1 potentiator: human D1 dopamine receptor positive modulation. P21728. HEK293 TREx D1 cells, calcium flux, dopamine EC20 potentiation. potentiation, % at 10 µM. 0.036% of 360,000 active; in the data active = potentiation above about 30%
Large screens that a line does not name were inactive; ! = not active in a repeat.

COc1ccc(-c2nc(CN3CCN(Cc4cccc(Cl)c4)CC3)c(C)o2)cc1	DRD3 antagonist -60
O=C(O)c1ccc(Cl)c(S(=O)(=O)NCC2CCCO2)c1 (centres undefined)	DRD3 antagonist -53.7
COC(=O)c1ccc(CN(c2ccc(OC)cc2)S(=O)(=O)c2ccccc2)cc1	none (no result: D1 antag, D1 ag, D1 potentiator)
CC(=O)c1cccc(NC(=S)N2CCc3ccccc32)c1	D1 antag -32
COc1ccccc1N1CCN(CCCCCCOc2ccc(F)cc2)CC1	D1 antag -44.9, DRD3 antagonist -52.1
CN(Cc1ccccc1)CC(O)COc1ccc(CNCCOc2cccnc2)cc1 (centres undefined)	DRD3 agonist 61
CC(C)N1CC=C2C(C#N)=C(N)C(C#N)(C#N)C(c3ccccc3)C2C1 (centres undefined)	DRD3 antagonist -77
O=S1(=O)CCN(Cc2cccnc2)CC1	none (no result: D1 antag, D1 ag, D1 potentiator)
CCOC(=O)C(Cc1ccccc1)NC(=O)CCc1nnc2ccc(N3CCCCC3)nn12 (centres undefined)	D1 antag -33
N=c1sccn1CC(=O)Nc1ccc(SC(F)F)cc1	D1 ag 46
Cc1ccc(Cl)cc1N1CCN(C(=O)c2cc3c(=O)[nH]c4ccccc4c3n2C)CC1	DRD3 agonist 70.8
COC(=O)c1ccc(NC(=O)CCS(=O)(=O)c2ccc(Br)s2)cc1	D1 antag -52!
Cc1cccc(-n2ncc(C(=O)N3CCOCC3)c2C2CCN(C(=O)OC(C)(C)C)CC2)c1	D1 antag -77 (no result: DRD3 antagonist)
COc1ccc2c(c1)CC/C2=N\OC(=O)c1ccccc1C	none
CN(CCCNC(=O)c1cc2c(=O)[nH]c3ccccc3c2n1C)Cc1ccccc1	none
CCc1cccc(CC)c1NC(=O)CCS(=O)(=O)c1ccc(Br)cc1	none (no result: DRD3 antagonist)
Brc1ccc2[nH]c3c(N4CCc5ccccc5C4)ncnc3c2c1	none (no result: D1 antag)
c1ccc2c(c1)nc1n2C2(N3CCOCC3)CCCC2C1N1CCOCC1 (centres undefined)	D1 ag 47
CC(=O)c1cc(C#N)c(SCCC(C)C)nc1C	D1 antag -41
O=C(O)c1ccccc1NC(c1ccccc1)c1ccc2cccnc2c1O (centres undefined)	DRD3 antagonist -95.3 (no result: D1 antag, D1 ag, D1 potentiator)
CCOC1=C2[C@@H](CN(S(=O)(=O)c3ccc(C)cc3)[C@H]2c2cccc3ccccc23)[C@H]2C(=O)NC(=O)[C@H]2C1	none (no result: D1 antag, D1 ag, D1 potentiator)
CC1(C)CC2C1CCC1(O)CC2(C)CCC1N(O)c1ccc(C(=O)NCCO)cn1 (centres undefined)	DRD3 agonist 40.0
Cc1ccc(C)c(OCC(O)CN2CCC(C)CC2)c1C (centres undefined)	DRD3 antagonist inconclusive
COC(=O)[C@@H]1C[C@@]2(O)[C@@H](O)[C@@H](O)[C@@H](O)C[C@H]2N1C/C=C/c1ccccc1	none
CCN(CC)c1ccc(S(=O)(=O)N2CCOCC2)cc1NC(=O)CN1CCN(Cc2ccccc2)CC1	none
Cc1ccc(S(=O)(=O)NCc2ccc3c(c2)OCO3)cc1C	DRD3 antagonist inconclusive
COc1ccccc1N1CCN(CCCCOc2cccc3ccccc23)CC1	DRD3 antagonist -68.6
Cn1c(CC(=O)NNC(=O)c2ccc(F)cc2Cl)nc2ccccc21	none
Fc1ccc(-n2c(=S)[nH]c3cccnc32)cc1	D1 antag -33
CCCCn1c(=N)n(CC(O)COc2ccccc2)c2ccccc21 (centres undefined)	none
CC(C)C(=O)N1CCCC1(C)C(=O)Nc1ccc(F)cc1 (centres undefined)	none (no result: D1 antag, D1 ag, D1 potentiator)
CCO/N=C(/C)c1c(O)cc(C(C)(C)C)n(-c2ccccc2)c1=O	none
CC(=O)Nc1ccc(C(=O)Nc2ccc3c(c2)OCO3)cc1	D1 antag -31
COc1ccccc1N1CCN(Cc2nc(-c3ccc(F)cc3)oc2C)CC1	DRD3 antagonist -115
CCNc1cc(S(=O)(=O)C(F)(F)F)ccc1N	D1 antag -38
Cc1sc2nc(C(C)C)nc(SCC(=O)N3CCN(C(=O)c4ccco4)CC3)c2c1C	none
CCC(=O)NC1CC2CCCC(C1)N2Cc1ccc(C)cc1 (centres undefined)	DRD3 antagonist -108.2
COc1ccc(C(CNC(=O)C(C)(C)Oc2ccc(Cl)cc2)N2CCCC2)cc1 (centres undefined)	DRD3 antagonist -114
CCn1cnc2c1c(=O)n(CC(=O)Nc1ccc3c(c1)OC(F)(F)O3)c(=O)n2Cc1ccccc1	DRD3 antagonist -50.1
CN(CCOc1ccccc1)C(=O)c1cc(S(=O)(=O)N2CCOCC2)c(Cl)cc1Cl	none (no result: D1 antag, D1 ag, D1 potentiator)
O=C(c1cc(-c2ccc(Cl)cc2)on1)N(Cc1ccc(F)cc1)Cc1ccco1	D1 antag -39.0, D1 ag 30.4 (no result: DRD3 antagonist)
CCCN1C2CCCC1CC(NC(=S)Nc1cccc(C)c1)C2 (centres undefined)	none
CCc1nc2c(OCCC3CCCCC3)cccn2c1N(C)C(=O)c1cccs1	DRD3 antagonist -100.6 (no result: D1 antag, D1 ag, D1 potentiator)
